Measurements taken from the supplement of paper PMC10849652.
About 7,900 targets were measured; listed, in parts, are those with a hit and a random draw of the rest. About 0.6% of all pairs of compound and target were hits. Unmarked numbers belong to inactive results.

Key:
Experiment in all cases: log2 fold change, soluble protein after heating vs DMSO (PISA); higher = thermal stabilisation; K562 cells, 10 uM, 30 min; active = over 0.2 and 3.5 SD of the protein, either way, in both replicates (recomputed)
[1] = compound: NC(=O)Nc1cc(-c2cccc(F)c2)sc1C(=O)N[C@H]1CCCNC1
Outline: (§1)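 K562 cells (2×10^6 cells/mL) were treated with 10 μM compound for 30 min, and aliquots were heated for 3 min over 48°C-58°C. Pooled aliquots were extracted in PBS with 0.5% NP-40 at 4°C, and the supernatant after 21,000xg for 90 min was measured by TMTpro 16plex LC-MS/MS with channel sums equalised. Reported thermal stability, relative to control samples and from duplicates, is a log2 fold change.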

[2] = compound: NC(=O)c1cnc(N[C@@H]2CCCC[C@@H]2N)nc1Nc1cccc(-n2nccn2)c1
Outline: as §1

[3] = compound: NC1(c2ccc(-c3nc4ccn5c(=O)[nH]nc5c4cc3-c3ccccc3)cc2)CCC1
Outline: as §1

[4] = compound: NCC(=O)Nc1ccc(-n2nc(C(F)(F)F)cc2-c2ccc3c(ccc4ccccc43)c2)cc1
Outline: as §1

entinostat = compound: Nc1ccccc1NC(=O)c1ccc(CNC(=O)OCc2cccnc2)cc1 [entinostat]
Outline: as §1

vorinostat = compound: O=C(CCCCCCC(=O)Nc1ccccc1)NO [vorinostat]
Outline: as §1

citarinostat = compound: O=C(CCCCCCNC(=O)c1cnc(N(c2ccccc2)c2ccccc2Cl)nc1)NO [citarinostat]
Outline: as §1

silmitasertib = compound: O=C(O)c1ccc2c(c1)nc(Nc1cccc(Cl)c1)c1ccncc12 [silmitasertib]
Outline: as §1

[5] = compound: O=C1NC(=O)C(c2cnc3ccccn23)=C1c1cn2c3c(cc(F)cc13)CN(C(=O)N1CCCCC1)CC2
Outline: as §1

[6] = compound: c1cc(OCCN2CCCCC2)cc(-c2n[nH]c3ccc(-c4nnc[nH]4)cc23)c1
Outline: as §1

entospletinib = compound: c1cn2cc(-c3ccc4cn[nH]c4c3)nc(Nc3ccc(N4CCOCC4)cc3)c2n1 [entospletinib]
Outline: as §1

Sequence of UniProt P40261 (P40261 whole entry, looked up): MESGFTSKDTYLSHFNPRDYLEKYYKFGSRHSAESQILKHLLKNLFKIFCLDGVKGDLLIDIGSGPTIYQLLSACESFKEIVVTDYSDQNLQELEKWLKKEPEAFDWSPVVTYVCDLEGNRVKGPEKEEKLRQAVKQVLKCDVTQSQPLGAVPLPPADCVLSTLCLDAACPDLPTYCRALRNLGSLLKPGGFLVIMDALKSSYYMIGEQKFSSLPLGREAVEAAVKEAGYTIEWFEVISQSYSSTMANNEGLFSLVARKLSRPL
Sequence of UniProt Q9UHC9 (Q9UHC9 whole entry, looked up): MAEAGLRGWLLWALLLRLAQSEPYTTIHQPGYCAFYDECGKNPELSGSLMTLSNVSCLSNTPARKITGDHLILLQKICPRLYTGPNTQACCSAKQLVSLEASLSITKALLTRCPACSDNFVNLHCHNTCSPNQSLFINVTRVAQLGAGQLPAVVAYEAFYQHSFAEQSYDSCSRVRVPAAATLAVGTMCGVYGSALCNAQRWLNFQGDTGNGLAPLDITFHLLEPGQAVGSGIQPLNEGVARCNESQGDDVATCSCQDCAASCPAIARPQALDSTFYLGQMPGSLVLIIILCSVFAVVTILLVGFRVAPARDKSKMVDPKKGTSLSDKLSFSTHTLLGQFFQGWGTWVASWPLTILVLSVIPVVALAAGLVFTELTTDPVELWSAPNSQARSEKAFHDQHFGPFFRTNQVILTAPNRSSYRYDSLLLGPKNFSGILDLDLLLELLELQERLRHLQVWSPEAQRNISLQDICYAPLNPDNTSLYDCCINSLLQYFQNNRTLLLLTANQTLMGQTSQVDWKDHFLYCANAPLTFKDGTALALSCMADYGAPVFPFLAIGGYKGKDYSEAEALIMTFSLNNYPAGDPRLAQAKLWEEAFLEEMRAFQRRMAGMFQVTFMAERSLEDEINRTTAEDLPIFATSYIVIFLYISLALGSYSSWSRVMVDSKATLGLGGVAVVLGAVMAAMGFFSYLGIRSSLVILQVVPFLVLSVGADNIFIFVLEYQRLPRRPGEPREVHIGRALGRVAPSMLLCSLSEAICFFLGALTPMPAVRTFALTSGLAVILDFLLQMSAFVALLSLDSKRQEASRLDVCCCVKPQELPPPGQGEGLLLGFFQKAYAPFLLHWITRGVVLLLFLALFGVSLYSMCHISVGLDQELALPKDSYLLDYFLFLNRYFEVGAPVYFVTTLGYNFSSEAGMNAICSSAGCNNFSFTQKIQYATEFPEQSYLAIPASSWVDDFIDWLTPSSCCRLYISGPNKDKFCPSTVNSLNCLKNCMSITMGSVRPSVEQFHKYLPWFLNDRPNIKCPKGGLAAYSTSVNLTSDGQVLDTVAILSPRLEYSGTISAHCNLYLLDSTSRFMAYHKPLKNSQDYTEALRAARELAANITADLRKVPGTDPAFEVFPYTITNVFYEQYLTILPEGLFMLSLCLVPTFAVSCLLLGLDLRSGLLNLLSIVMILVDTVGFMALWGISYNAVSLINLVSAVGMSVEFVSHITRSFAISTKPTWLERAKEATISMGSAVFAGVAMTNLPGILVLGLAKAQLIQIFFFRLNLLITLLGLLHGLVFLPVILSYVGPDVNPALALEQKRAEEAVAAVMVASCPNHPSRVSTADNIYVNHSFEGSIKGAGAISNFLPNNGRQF
Sequence of UniProt Q96T76 (Q96T76 whole entry, looked up): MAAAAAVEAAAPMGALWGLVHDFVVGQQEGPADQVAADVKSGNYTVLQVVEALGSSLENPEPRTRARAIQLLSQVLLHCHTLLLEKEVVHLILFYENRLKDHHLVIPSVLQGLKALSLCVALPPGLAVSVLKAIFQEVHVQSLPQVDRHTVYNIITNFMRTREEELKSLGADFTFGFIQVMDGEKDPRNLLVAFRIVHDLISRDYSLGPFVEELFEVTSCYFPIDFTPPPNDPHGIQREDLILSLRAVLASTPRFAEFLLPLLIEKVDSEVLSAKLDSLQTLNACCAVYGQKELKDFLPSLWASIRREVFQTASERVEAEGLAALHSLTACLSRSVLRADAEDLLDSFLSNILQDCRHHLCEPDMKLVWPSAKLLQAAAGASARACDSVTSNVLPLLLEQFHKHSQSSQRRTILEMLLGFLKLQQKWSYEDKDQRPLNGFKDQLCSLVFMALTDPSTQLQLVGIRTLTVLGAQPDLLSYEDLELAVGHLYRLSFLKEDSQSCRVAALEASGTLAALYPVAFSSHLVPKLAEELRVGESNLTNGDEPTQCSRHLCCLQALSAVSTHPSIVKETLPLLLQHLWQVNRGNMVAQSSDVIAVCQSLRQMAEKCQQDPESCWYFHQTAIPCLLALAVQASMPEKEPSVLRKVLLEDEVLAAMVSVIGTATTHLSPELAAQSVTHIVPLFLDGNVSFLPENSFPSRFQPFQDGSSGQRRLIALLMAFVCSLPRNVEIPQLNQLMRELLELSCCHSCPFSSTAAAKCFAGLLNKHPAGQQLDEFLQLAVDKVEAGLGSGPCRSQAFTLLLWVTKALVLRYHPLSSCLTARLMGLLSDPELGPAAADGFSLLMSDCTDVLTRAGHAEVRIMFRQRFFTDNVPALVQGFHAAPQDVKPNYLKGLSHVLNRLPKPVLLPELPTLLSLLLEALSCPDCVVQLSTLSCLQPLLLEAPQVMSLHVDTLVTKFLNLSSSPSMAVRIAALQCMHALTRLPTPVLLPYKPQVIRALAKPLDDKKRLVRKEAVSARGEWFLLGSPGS
Sequence of UniProt Q7L1V2 (Q7L1V2 whole entry, looked up): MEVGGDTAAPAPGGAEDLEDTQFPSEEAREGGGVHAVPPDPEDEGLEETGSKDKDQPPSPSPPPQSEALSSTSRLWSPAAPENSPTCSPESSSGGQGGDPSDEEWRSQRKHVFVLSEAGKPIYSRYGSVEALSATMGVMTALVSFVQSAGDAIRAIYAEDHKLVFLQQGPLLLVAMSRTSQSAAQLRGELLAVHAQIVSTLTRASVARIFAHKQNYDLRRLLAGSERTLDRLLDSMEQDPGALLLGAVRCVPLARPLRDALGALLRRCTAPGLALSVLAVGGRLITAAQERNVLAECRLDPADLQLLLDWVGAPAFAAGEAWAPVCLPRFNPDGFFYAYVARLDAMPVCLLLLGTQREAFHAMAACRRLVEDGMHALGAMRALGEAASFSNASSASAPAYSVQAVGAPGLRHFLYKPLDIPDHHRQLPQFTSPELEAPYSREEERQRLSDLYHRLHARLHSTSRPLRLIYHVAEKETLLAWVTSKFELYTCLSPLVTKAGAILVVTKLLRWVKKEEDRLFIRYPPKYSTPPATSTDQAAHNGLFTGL
Sequence of UniProt Q9UH92 (Q9UH92 whole entry, looked up): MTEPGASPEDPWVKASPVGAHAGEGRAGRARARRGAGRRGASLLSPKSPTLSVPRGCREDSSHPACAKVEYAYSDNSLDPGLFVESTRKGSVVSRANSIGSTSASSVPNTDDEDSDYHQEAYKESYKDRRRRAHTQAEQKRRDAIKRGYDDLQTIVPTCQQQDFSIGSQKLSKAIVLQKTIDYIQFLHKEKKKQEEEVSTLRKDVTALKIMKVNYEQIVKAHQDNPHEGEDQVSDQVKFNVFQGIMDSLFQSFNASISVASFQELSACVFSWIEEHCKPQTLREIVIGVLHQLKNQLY
Sequence of UniProt Q9H1E3 (Q9H1E3 whole entry, looked up): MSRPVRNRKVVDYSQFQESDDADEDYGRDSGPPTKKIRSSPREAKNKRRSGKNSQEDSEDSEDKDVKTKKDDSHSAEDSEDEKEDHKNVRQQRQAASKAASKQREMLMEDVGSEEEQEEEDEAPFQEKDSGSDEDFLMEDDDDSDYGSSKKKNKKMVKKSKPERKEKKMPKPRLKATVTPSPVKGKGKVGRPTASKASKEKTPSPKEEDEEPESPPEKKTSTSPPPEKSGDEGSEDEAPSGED
Sequence of UniProt O75607 (O75607 whole entry, looked up): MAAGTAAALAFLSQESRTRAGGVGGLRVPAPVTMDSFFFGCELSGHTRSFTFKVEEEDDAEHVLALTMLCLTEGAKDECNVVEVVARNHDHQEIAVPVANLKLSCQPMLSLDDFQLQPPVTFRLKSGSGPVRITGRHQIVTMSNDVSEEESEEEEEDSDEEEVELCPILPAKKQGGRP
Sequence of UniProt Q8WUY8 (Q8WUY8 whole entry, looked up): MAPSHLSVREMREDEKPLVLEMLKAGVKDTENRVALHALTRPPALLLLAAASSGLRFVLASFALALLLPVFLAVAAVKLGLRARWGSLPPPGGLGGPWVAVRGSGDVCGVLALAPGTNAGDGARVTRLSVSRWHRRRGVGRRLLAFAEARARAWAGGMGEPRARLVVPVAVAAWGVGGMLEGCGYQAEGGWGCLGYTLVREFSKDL
Sequence of UniProt O75030 (O75030 whole entry, looked up): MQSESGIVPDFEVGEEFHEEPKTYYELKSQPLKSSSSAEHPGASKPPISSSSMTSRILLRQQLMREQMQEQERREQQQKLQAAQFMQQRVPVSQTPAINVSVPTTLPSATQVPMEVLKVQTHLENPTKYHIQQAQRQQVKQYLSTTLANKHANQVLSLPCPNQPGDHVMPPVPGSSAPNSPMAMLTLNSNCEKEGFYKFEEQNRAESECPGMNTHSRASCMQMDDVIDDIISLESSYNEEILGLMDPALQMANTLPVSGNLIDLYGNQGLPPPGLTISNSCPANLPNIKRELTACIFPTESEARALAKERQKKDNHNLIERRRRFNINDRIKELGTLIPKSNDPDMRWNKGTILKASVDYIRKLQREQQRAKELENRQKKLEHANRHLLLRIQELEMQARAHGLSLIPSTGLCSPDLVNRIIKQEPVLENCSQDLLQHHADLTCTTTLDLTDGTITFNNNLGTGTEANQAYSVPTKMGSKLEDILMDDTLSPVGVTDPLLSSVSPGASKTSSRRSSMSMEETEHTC
Sequence of UniProt P25208 (P25208 whole entry, looked up): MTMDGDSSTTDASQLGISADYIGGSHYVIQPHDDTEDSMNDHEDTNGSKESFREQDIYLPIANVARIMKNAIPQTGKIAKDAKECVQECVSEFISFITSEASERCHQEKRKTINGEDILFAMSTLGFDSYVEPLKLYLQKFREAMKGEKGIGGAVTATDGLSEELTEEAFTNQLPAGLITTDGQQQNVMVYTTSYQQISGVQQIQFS
Sequence of UniProt Q69YL0 (Q69YL0 whole entry, looked up): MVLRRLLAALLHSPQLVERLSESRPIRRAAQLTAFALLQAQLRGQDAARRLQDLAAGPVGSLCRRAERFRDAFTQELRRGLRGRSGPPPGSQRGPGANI

Target | log2 fold change [1] | log2 fold change [2] | log2 fold change [3] | log2 fold change [4] | log2 fold change (entinostat) | log2 fold change (vorinostat) | log2 fold change (citarinostat) | log2 fold change (silmitasertib) | log2 fold change [5] | log2 fold change [6] | log2 fold change (entospletinib)
NUCKS1 (UniProt Q9H1E3) | -0.405 (active) | 0.035 | 0.014 | 0.04 | -0.01 | -0.08 | -0.022 | -0.008 | -0.044 | 0.079 | -0.02
NAT14 (UniProt Q8WUY8) | 0.038 | -0.135 | -0.108 | -0.33 | -0.033 | – | 0.04 | 0 | -0.037 | -0.108 | 0.007
NCBP2AS2 (UniProt Q69YL0) | -0.21 | -0.161 | -0.312 | -0.157 | -0.004 | 0.024 | 0 | 0.024 | – | -0.046 | -0.017
MITF (UniProt O75030) | -0.023 | 0.021 | -0.11 | 0.302 | -0.048 | 0.2 | 0.083 | 0.071 | – | -0.022 | -0.085
NPC1L1 (UniProt Q9UHC9) | 0.011 | -0.038 | -0.104 | -0.024 | -0.011 | – | 0.036 | -0.028 | – | 0.054 | -0.007
MON1B (UniProt Q7L1V2) | 0.015 | -0.045 | -0.312 (active) | -0.053 | -0.018 | -0.001 | 0.056 | 0.032 | 0.052 | -0.081 | 0.017
NDUFB10 (UniProt O96000) | -0.062 | -0.06 | -0.054 | -0.022 | -0.034 | -0.053 | 0.031 | 0.021 | -0.018 | -0.006 | 0.003
MT-ND1 (UniProt P03886) | 0.166 | 0.244 | -0.004 | 0.289 | -0.051 | – | 0.05 | 0.039 | 0.1 | -0.075 | 0.1
MMS19 isoform 8 (UniProt Q96T76) | 0.01 | -0.026 | -0.157 | -0.072 | 0.066 | 0.017 | 0.097 | 0.085 | -0.003 | -0.007 | 0.033
MTFR1L (UniProt Q9H019) | -0.069 | -0.079 | – | -0.005 | 0.069 | 0.356 | – | – | -0.014 | – | –
NIPSNAP3B (UniProt Q9BS92) | 0.279 | 0.011 | -0.069 | 0.053 | -0.001 | -0.064 | 0.137 | -0.022 | – | -0.09 | -0.03
NIPSNAP2 (UniProt C9J7B1) | -0.009 | 0.175 | -0.017 | – | 0.148 | – | – | 0.019 | – | – | –
NAA11 (UniProt Q9BSU3) | 0.139 | -0.048 | -0.072 | 0.167 | 0.375 (active) | – | -0.05 | -0.001 | -0.064 | -0.022 | -0.041
NPM3 (UniProt O75607) | 0.029 | 0.02 | 0.216 | 0.017 | -0.019 | -0.023 | -0.059 | 0.137 | – | -0.101 | 0.008
MLX (UniProt Q9UH92) | 0.144 | -0.115 | -0.177 | – | 0.005 | 0.095 | 0.139 | -0.091 | -0.086 | -0.175 | -0.17
NRDC isoform 2 (UniProt O43847) | -0.01 | -0.044 | -0.057 | -0.036 | 0.043 | 0.04 | 0.024 | 0.025 | -0.05 | -0.06 | -0.005
NFYB (UniProt P25208) | -0.022 | 0.102 | -0.074 | 0.069 | -0.001 | -0.038 | -0.006 | 0.043 | – | 0.033 | 0.04
NNMT (UniProt P40261) | 0.013 | -0.04 | -0.179 | -0.037 | -0.056 | 0.128 | -0.023 | 0.013 | -0.042 | 0.139 | 0.042
OPHN1 (UniProt O60890) | 0.073 | -0.134 | -0.056 | – | -0.084 | 0.128 | 0.021 | 0.031 | -0.046 | 0.094 | -0.014
NDUFA7 (UniProt O95182) | 0.019 | 0.005 | -0.108 | -0.059 | 0 | 0.012 | 0.008 | -0.037 | -0.047 | -0.039 | 0.027
NUMA1 (UniProt Q14980) | -0.117 | -0.091 | -0.139 | 0.101 | 0.072 | 0.002 | 0.01 | 0.005 | 0.007 | -0.12 | 0.049
